Compounds with a hit are over-represented: about 4% of the library has one in this group of screens.
TRHR enhancer-1: allosterically enhances the human TRH receptor | enhancement, % at 2 µM | hit rate 0.66% among 360,000 | TRHR cells, fluo-8 calcium fluorescence, EC20 TRH enhancement | P34981; in the data active = enhancement above about 30%; also: 0% is about no effect
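TRHR-expressing cells loaded with fluo-8 calcium dye were read kinetically (ex 480/em 530) during compound addition, then stimulated with an EC20 of TRH (10 nM final). Enhancement of the Gq-mediated intracellular calcium response was scored.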
Glioma ERSR ind: induces the endoplasmic reticulum stress response in human glioma cells | Potency, µM, inactives show at the highest dose activation, hits mostly activators | AID 602332 | U87-MG GRP78 promoter luciferase reporter, 16 h | hit rate 0.02% among 420,000; also: potency is read from the fitted curve at half-maximal effect; series mostly up to about 76 µM; % of control where 0% means no effect; nearly all actives have a fitted effect of over 35% in size
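ERSR induction read as luciferase luminescence (Bright-Glo, 10 min at room temperature) in stably transfected human U87-MG glioma cells exposed to compounds for 16 h, using GRP78 as sensor.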
D1 agonist: agonists of human D1 dopamine receptor | AID 504660 | hit rate 1% among 360,000 | HEK293 T-REx D1 cells, calcium flux, agonist mode | P21728 | activation, % at 2 µM; in the data active = activation above about 30%; also: 0% is about no effect
Target sequence (P21728 whole entry, looked up): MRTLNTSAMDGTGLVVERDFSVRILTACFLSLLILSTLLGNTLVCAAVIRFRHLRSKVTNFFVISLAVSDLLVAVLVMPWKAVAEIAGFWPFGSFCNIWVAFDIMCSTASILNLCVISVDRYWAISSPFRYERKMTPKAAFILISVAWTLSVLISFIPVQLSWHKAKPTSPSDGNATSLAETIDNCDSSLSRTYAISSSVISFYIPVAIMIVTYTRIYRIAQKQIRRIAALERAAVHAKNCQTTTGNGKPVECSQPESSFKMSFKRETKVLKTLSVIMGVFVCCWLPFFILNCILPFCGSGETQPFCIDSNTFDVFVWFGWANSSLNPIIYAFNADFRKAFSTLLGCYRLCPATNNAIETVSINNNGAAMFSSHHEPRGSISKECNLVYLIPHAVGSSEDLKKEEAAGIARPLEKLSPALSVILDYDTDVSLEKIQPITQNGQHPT
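Agonism was scored from calcium flux recorded over 180 s (1 read/s) after pintool compound addition, following a 10-cycle baseline. Cells were inducible force-coupled HEK293 TREx D1, plated overnight at 30 C and loaded with no-wash calcium dye.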
D1 potentiator: enhances dopamine response at the human D1 receptor; P21728; HEK293 TREx D1 cells, calcium flux, dopamine EC20 potentiation; potentiation, % at 10 µM; hit rate 0.036% among 360,000; AID 504651; in the data active = potentiation above about 30%; also: 0% is about no effect
TRHR agonist-1: TRH receptor (human) agonism. P34981. TRHR cells, calcium flux fluo-8, FDSS agonist mode. activation, % at 2 µM. hit rate 0.18% among 360,000. AID 493084; in the data active = activation above about 30%; also: 0% is about no effect
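In this calcium-flux screen, cells bearing human TRHR are dye-loaded with fluo-8, baselined for 10 cycles, then exposed to library compounds; positive kinetic calcium responses during the agonist phase mark hits, with TRH as control.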
D1 antag: human D1 dopamine receptor antagonism | P21728 | HEK293 TREx D1 cells, calcium flux, dopamine EC80; stronger effect = lower value | activity change, negative = inhibition, % at 10 µM | hit rate 3.2% among 360,000 | AID 504652; in the data active = activity change below about -30%; also: % is scaled to controls: 0 for no effect and ±100 for the full control effect
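Allosteric or orthosteric antagonism assessed as attenuation of the calcium response to EC80 dopamine, added 180 s after compound, in induced HEK293 Trex D1 cells loaded with no-wash calcium dye.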
TRHR enhancer-2: confirmation of human TRH receptor allosteric enhancers | shares compounds with TRHR enhancer-1 | 970 tested, under 10 active | TRH receptor cell assay, enhancer confirmation qHTS | activity change, negative = inhibition, % at 46.1 µM;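 also: compound effect scored on response to added TRH at EC20 of 10 nM; 0% is about no effect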
TRHR agonist-2: confirmation of human TRH receptor agonists; shares compounds with TRHR enhancer-1; TRHR-expressing cells, agonist activation read-out; Potency, µM (series often up to 46.1 µM), for inactives: at the highest dose activation, usual class: activators; hit rate 8% among 970; also: potency is read from the fitted curve at half-maximal effect; 0% is about no effect; nearly all actives have a fitted effect of over 75% in size
Numbers without * were called inactive; ? = inconclusive; / = no result given. Unless noted, calls follow the shape of the dose curve; as a rule, active = well fitted curve in the direction sought with a large enough effect; inconclusive = small, poorly fitted or top-dose-only effect, or another doubt; inactive = no such curve, though single readings can be large; an effect the other way counts as inactive or inconclusive.

SMILES	TRHR enhancer-1	Glioma ERSR ind	D1 agonist	D1 potentiator	TRHR agonist-1	D1 antag	TRHR enhancer-2	TRHR agonist-2
COc1ccc(Cl)cc1NC(=O)CCCn1c(=O)c2cccn2c2cccnc21	-11	-4%	0	-2	-2	-9	/	/
NC(=O)CN1C(=O)NC(c2ccccc2)(c2ccccc2)C1=O	1	-3%	2	-4	1	-6	/	/
Cc1cccc(C)c1NC(=O)CSc1nnc(C)n1CC1CCCO1 (stereo not given)	6	0%	3	-1	1	5	/	/
O=C(COc1ccc([N+](=O)[O-])cc1)NN=C1CCCC1	/	-3%	/	/	/	/	/	/
Cc1ccccc1NC(=O)c1ccc(S(=O)(=O)N(C)C)cc1	45*	-3%	2	-1	-1	-10	-4	-1%
CC(=O)N1CCSc2ccc(S(=O)(=O)NCc3ccccc3)cc21	1	-2%	13	-7	0	4	/	/
O=c1cc2oc3cc(O)c(O)cc3c(-c3ccccc3O)c-2cc1O	4	17%	46*	1	47*	-14	5	10µM*
Cc1cccc(N2CCN(C(=O)COc3cc4oc(=O)cc(C)c4cc3Cl)CC2)c1C	70*	3%	0	10	0	8	0	0%
COc1ccccc1OCc1n[nH]c(=S)n1Cc1ccccc1	-17	-5%	0	-2	-2	-11	/	/
COCCOC(=O)C1=C(C)N(c2ccccc2)C(=O)NC1c1cccc([N+](=O)[O-])c1 (stereo not given)	50*	-4%	0	-3	-1	-7	-19	0%
CC1(C)Cc2c(sc(NC(=O)c3ccc4ncsc4c3)c2C(N)=O)C(C)(C)N1	44*	-2%	2	0	0	1	9	0%
Cc1cc2c(s1)c1cnn(Cc3ccc(Cl)c(F)c3)c(=O)c1n2C	3	/	5	4	0	-2	/	/
CN(C)c1ccc(/C=C/c2ccnc3ccc(O)cc23)cc1	/	-3%	/	/	/	/	/	/
COc1cc(/C=N/N(C)C)ccc1OC(=O)c1ccco1	41*	2%	2	0	0	-4	3	-1%
C=C1C(=O)O[C@H]2[C@H]1[C@@H](O)CC(=C)[C@@H]1CC(=O)[C@@H](C)[C@H]21	52*	-11%	4	1	1	11	-6	1%
Cc1cc([N+](=O)[O-])ccc1NC(=O)c1ccco1	46*	-4%	6	0	-1	-7	-3	0%
COc1cc(OC)cc(-c2n[nH]c(=S)n2-c2cc(OC)ccc2OC)c1	-2	-5%	1	5	0	-1	/	/
Cc1ccc(-c2csc3ncnc(N4CCN(Cc5ccccc5)CC4)c23)cc1	54*	-1%	2	-5	0	6	-3	-1%
Cc1ccc(S(=O)(=O)N2CCC(C(=O)OC(C)C(=O)NC3CCCCC3C)CC2)cc1 (stereo not given)	6	-2%	0	2	0	-2	/	/
O=[N+]([O-])c1ccc(/C=C/c2ccnc3ccccc23)c([N+](=O)[O-])c1	/	0%	/	/	/	/	/	/
Cc1cc(C)nc(NN2C(=O)/C(=C/c3ccc(O)cc3)SC2=S)n1	7	3%	43*	-1	36*	19	-6	21µM*
COc1ccc(N(Cc2cc3ccccc3[nH]c2=O)S(=O)(=O)c2ccccc2)cc1	-9	-4%	1	3	0	5	/	/
CC(=O)c1ccccc1OCCOc1ncnc2sccc12	60*	?	11	-1	1	1	1	7%
Cc1cccn2c(=O)c3cc(C#N)c(=N)n(CCCN4CCOCC4)c3nc12	/	-2%	/	/	/	/	/	/
COC(=O)C1=C(C)N(c2ccc(OC)cc2)C(C)=C(C(=O)OC)C1c1ccc(OC)cc1	41*	-3%	4	1	0	-20	-5	-1%

High-throughput results (PubChem)
